Reference: PubChem BioAssay AID2537 (National Center for Advancing Translational Sciences (NCATS), 2010)
Records with an inconclusive call do not appear. Activity calls are given as the source filed them. The call rests on the fitted dose curve; in most records, active means well fitted inhibition curve with a large enough effect; inconclusive means small, poorly fitted or top-dose-only effect; inactive means no such curve, though single readings can be large or run the other way.

target: Polyunsaturated fatty acid lipoxygenase ALOX15B (Homo sapiens) (UniProt O15296); test: Confirmation qHTS Assay for Inhibitors of 15-hLO-2 (15-human lipoxygenase 2); conditions: purified 15hLO-2, xylenol orange hydroperoxide absorbance; series mostly up to 57.1 µM
Experimental: Human lipoxygenase 15hLO-2 is a member of the closely related lipoxygenase family of enzymes which catalyze the site-specific oxidation of arachidonic acid to various hormone precursor molecules and as such is a candidate for drug development in a variety of disease areas, such as cancer and inflammation. Inhibition of 15hLO-2 activity was screened by utilizing arachidonic acid as a substrate. The extent of hydroperoxide product formation was measured by a secondary chromogenic reaction in which xylenol orange (XO, Sigma-Aldrich, cat. number 39,818-7) reacts with the ferric ions produced from the reaction between the hydroperoxide and ferrous ions. The Fe(III)-XO complex is characterized with red-shifted absorbance at 560 nm. A purified preparation of human 15hLO-2 was supplied by Professor Ted Holman, University of California, Santa Cruz. NIH Molecular Libraries Screening Centers Network [MLSCN] NIH Chemical Genomics Center [NCGC] MLSCN Grant: MH081283-01A1 PI Name: Holman, T.R., University of California, Santa Cruz
Assay Protocol: Buffer: 25 mM Hepes pH 7.5, 0.01% Triton X-100. Reagents/Controls: Buffer in columns 3 and 4 as negative control (no enzyme). Substrate solution: 45 uM arachidonic acid (Sigma-Aldrich, St. Louis, MO) final concentration dispensed throughout the plate. Enzyme: 50 nM 15hLO-2 final concentration in columns 1, 2, 5-48. Column 1 is neutral (100% activity). Column 2 contained pin-transferred titration of NDGA (nordihidroguaiaretic acid, Sigma-Aldrich, N 5023, top concentration 10 mM in DMSO, then 1:2 dilution in duplicate). (Dilution factor: 23 nL into 4 uL.) Chromogenic detection reagent (divalent iron/xylenol orange, Fe-XO): 200 uM xylenol orange plus 300 uM ferrous ammonium sulfate prepared freshly in 50 mM sulfuric acid. Assay Steps: Three uL of enzyme were dispensed to 1536-well Greiner black clear bottom plates. Compounds and controls (23 nL) were transferred via Kalypsys PinTool. The plates were incubated for 15 min at room temperature, and then 1 uL of substrate solution was added to start the reaction. After room temperature incubation for 90 minutes, 4 uL of Fe-XO solution was added to each well followed by a short spin (1000 rpm, 15 sec) and the plates were then incubated for 30 min. The absorbance at 405 and 573 nm were measured using ViewLux (Perkin-Elmer) High-throughput CCD imager and absorbance protocol settings. The 573-to-405 absorbance ratio was used to compute reaction progress.

Polyunsaturated fatty acid lipoxygenase ALOX15B (Homo sapiens), sequence (O15296 whole entry, looked up): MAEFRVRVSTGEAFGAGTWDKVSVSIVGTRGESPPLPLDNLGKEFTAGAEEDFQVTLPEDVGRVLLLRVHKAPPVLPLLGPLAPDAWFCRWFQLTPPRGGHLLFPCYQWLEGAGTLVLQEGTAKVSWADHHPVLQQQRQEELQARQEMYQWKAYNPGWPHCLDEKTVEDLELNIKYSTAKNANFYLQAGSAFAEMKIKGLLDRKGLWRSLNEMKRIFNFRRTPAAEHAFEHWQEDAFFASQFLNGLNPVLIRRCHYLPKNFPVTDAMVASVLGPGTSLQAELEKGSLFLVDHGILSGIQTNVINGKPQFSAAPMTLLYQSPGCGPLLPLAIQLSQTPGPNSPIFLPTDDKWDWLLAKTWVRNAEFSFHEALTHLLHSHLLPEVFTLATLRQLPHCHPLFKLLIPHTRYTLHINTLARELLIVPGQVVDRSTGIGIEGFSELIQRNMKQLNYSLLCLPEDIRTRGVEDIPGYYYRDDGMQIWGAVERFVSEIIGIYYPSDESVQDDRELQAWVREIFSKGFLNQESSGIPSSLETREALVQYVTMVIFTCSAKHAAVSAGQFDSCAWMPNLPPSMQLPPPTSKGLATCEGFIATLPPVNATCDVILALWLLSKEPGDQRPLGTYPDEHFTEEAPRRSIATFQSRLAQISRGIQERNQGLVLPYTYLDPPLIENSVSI

Potency, active:
CC1=NOC(=O)/C1=C\c1ccc(-c2cccc(Cl)c2)o1 4.47 µM
Cc1ccc(-c2ccc(/C=C3\C(=O)ON=C3c3ccccc3)o2)c([N+](=O)[O-])c1 3.16 µM
Cc1ccc(SCCNC(=S)Nc2ccc(C)c(C)c2)cc1 25.1 µM
c1csc(C2Nc3cccc4cccc(c34)N2)c1 12.6 µM

Potency, inactive:
COCCSc1ccccc1C(=O)NCc1ccco1
Cc1cccc(CNc2ncnc3ccc(-c4ccc5c(c4)OCO5)cc23)c1
CCOc1cc(-c2cc(-c3ccc(N)cc3)nc(N)c2C#N)ccc1O
O=C(Nc1nnc(-c2ccccc2)o1)c1ccc(Cl)cc1
Clc1ccc(NNc2ccnc3cc(Cl)ccc23)cc1
CC(=O)[C@@H]1[C@@H]2C(=O)N(Cc3ccccc3)C(=O)[C@@H]2C2c3ccccc3C=CN21 (stereo not given in full)
O=C(Cc1cc(=O)[nH][nH]1)N/N=C/C=C/c1ccccc1
CCOC(=O)c1c(NC(=O)CN2CCOCC2)sc2c1CCCC2
NC(=O)c1cccc2c3c([nH]c12)CCCC3
CN(C)/C=C/C(=O)c1ccc(Cl)cc1
COc1ccccc1-n1c(SCC(=O)Nc2ccc(C)cc2)nc(O)cc1=O
Cc1ccc(OCC(=O)Nc2ccc(N3CCCC3)cc2)cc1C
COc1cccc(-c2nccc(NCc3ccccc3OC)n2)c1
N=c1c(C(=O)NC2CCCC2)cc2c(=O)n3ccccc3nc2n1C1CCCC1
OC1(c2cccc(C(F)(F)F)c2)CCN(c2ncnc3c2[nH]c2ccc(F)cc23)CC1
Nc1cc(-c2ccncc2)c[nH]c1=O
O=C(Nc1cccc(F)c1)N1CCCC2(CCN(C(=O)c3ccco3)CC2)C1
O=c1c(-c2ccc3c(c2)OCCO3)coc2cc(O)cc(O)c12
O=C(C1=C(O)C(=O)N(Cc2ccco2)C1c1cccnc1)c1cc2ccccc2o1 (stereo not given)
O=C1C2C3CCCC3=C3CCCC3C2C(=O)N1c1cccc(Cl)c1 (stereo not given)
CCC(=O)N(Cc1cc(=O)[nH]c2ccccc12)C1CCCCC1
COC(=O)c1ccc(C(=S)N2CCOCC2)cc1
CCOc1ccc(NS(=O)(=O)c2ccc3[nH]cc(C(=O)N(CC)CC)c(=O)c3c2)cc1
Cc1cccc(NC(=O)CSC(N)=O)c1C
COc1ccccc1CNc1ncncc1-c1ccoc1
Cc1csc(-c2coc3cc(O)cc(C)c3c2=O)n1
Oc1ccc(CNc2ccccc2)c2cccnc12
CC(=O)NCCNc1ncncc1-c1ccc(N(C)C)cc1
CCOC(=O)c1ccc(N2CSC3=C(C#N)C(c4ccc(OC)cc4OC)CC(=O)N3C2)cc1 (stereo not given)
COc1cccc(-c2nc(NC3CCNCC3)c3ccccc3n2)c1
O=C(c1ccncc1)N1CCC2(CCCN(Cc3nccs3)C2)CC1
Cc1noc(C)c1-c1nc(N(C)Cc2ccco2)c2ccccc2n1
Cc1cc(Nc2nnnn2-c2ccccc2)n(-c2ccc(Cl)cc2)n1
CCCC(=O)NC(c1ccco1)c1cc(Cl)c2cccnc2c1O (stereo not given)
CCCCn1c(Cc2ccccc2)n[nH]c1=S
COc1ccc(OC)c(NC(=O)NC2(C(F)(F)F)Oc3ccccc3O2)c1
